Source: article PMC7826789 (International Journal of Molecular Sciences, 2021)

What was measured:
Conditions in all cases: Compound Concentration (nM):1000
CSNK2A2 = system: CSNK2A2
CTK = system: T1, CTK
T1 construct: gene MATK

DAPK1 = system: DAPK1
DAPK2 = system: DAPK2
DAPK3 = system: DAPK3
DCAMKL1 = system: T2, DCAMKL1
T2 construct: gene DCLK1

DCAMKL2 = system: T3, DCAMKL2
T3 construct: gene DCLK2

DCAMKL3 = system: T4, DCAMKL3
T4 construct: gene DCLK3

DDR1 = system: DDR1
DDR2 = system: DDR2
DLK = system: T5, DLK
T5 construct: gene MAP3K12

DMPK2 = system: T6, DMPK2
T6 construct: gene CDC42BPG

DMPK = system: DMPK
DRAK1 = system: T7, DRAK1
T7 construct: gene STK17A

DRAK2 = system: T8, DRAK2
T8 construct: gene STK17B

DYRK1A = system: DYRK1A
DYRK1B = system: DYRK1B
DYRK2 = system: DYRK2
EGFR(E746-A750del) = system: EGFR(E746-A750del)
EGFR(G719C) = system: EGFR(G719C)
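Note: KINOMEscan scanMAX binding as percent activity remaining versus control; lower means stronger binding.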

SMILES | Percent Control (CSNK2A2) [%] | Percent Control (CTK) [%] | Percent Control (DAPK1) [%] | Percent Control (DAPK2) [%] | Percent Control (DAPK3) [%] | Percent Control (DCAMKL1) [%] | Percent Control (DCAMKL2) [%] | Percent Control (DCAMKL3) [%] | Percent Control (DDR1) [%] | Percent Control (DDR2) [%] | Percent Control (DLK) [%] | Percent Control (DMPK2) [%] | Percent Control (DMPK) [%] | Percent Control (DRAK1) [%] | Percent Control (DRAK2) [%] | Percent Control (DYRK1A) [%] | Percent Control (DYRK1B) [%] | Percent Control (DYRK2) [%] | Percent Control (EGFR(E746-A750del)) [%] | Percent Control (EGFR(G719C)) [%]
COc1ccccc1-c1cc(/C=C2\C(=O)Nc3ncc(Br)cc32)cc(Br)c1O [GW442130X] | 72 | 99 | 100 | 88 | 88 | 100 | 100 | 89 | 92 | 100 | 100 | 100 | 100 | 85 | 100 | 59 | 68 | 95 | 100 | 100
COc1ccc2cc(-c3c(-c4ccncc4)nc(-c4ccc(S(C)(=O)=O)cc4C)n3C)ccc2c1 [SB-633825] | 79 | 62 | 96 | 88 | 82 | 71 | 85 | 89 | 2 | 58 | 84 | 41 | 100 | 93 | 79 | 77 | 100 | 70 | 57 | 66
O=C(Nc1n[nH]c2nc(-c3ccc(O)cc3)c(Br)cc12)C1CC1 [SB-725317] | 85 | 100 | 55 | 34 | 34 | 89 | 100 | 3.5 | 98 | 100 | 100 | 100 | 23 | 100 | 95 | 24 | 7.4 | 6.6 | 91 | 100
COC(=O)Nc1nc2ccc(Oc3ccc(NC(=O)Nc4cc(C(F)(F)F)ccc4F)cc3)cc2s1.Cl [GW693917A] | 68 | 91 | 95 | 100 | 100 | 95 | 86 | 100 | 0 | 5.8 | 64 | 73 | 100 | 100 | 99 | 82 | 100 | 62 | 88 | 98
CCc1ccc(Oc2nccc(-c3c(-c4ccc(F)cc4)ncn3C3CCNCC3)n2)cc1 [SB-242719] | 69 | 89 | 92 | 74 | 69 | 77 | 81 | 100 | 73 | 94 | 100 | 2.1 | 100 | 77 | 55 | 95 | 98 | 76 | 46 | 69
NS(=O)(=O)c1ccc(N/N=C2\C(=O)Nc3ccc(C(=O)NCCc4c[nH]cn4)cc32)cc1 [GW300660X] | 1.4 | 100 | 44 | 100 | 15 | 65 | 100 | 100 | 100 | 100 | 100 | 100 | 100 | 3.8 | 12 | 50 | 100 | 11 | 100 | 100
COc1cc(C=NNc2ncnc3c2cnn3-c2ccccc2)ccc1O [GW513184X] | 5.6 | 100 | 100 | 100 | 100 | 90 | 100 | 100 | 100 | 100 | 96 | 100 | 100 | 83 | 71 | 53 | 66 | 28 | 26 | 58
NS(=O)(=O)c1ccc(N/N=C2\C(=O)Nc3ccc(-c4cnco4)cc32)cc1 [GW276655] | 7 | 78 | 60 | 70 | 56 | 78 | 87 | 100 | 100 | 100 | 100 | 94 | 72 | 60 | 36 | 2.5 | 79 | 4 | 100 | 83
O=C1Nc2ccc(C(=O)c3ccco3)cc2C1=Cc1cc(Cl)c(O)c(Cl)c1 [GW406108X] | 19 | 92 | 22 | 9.2 | 10 | 80 | 94 | 100 | 100 | 93 | 42 | 100 | 100 | 80 | 32 | 0.4 | 1.9 | 41 | 86 | 73
COc1cc(/C=N/Nc2ncnc3[nH]ncc23)ccc1O [GW578748X] | 7.7 | 97 | 78 | 75 | 48 | 68 | 100 | 68 | 100 | 100 | 71 | 100 | 100 | 7 | 9.9 | 12 | 69 | 2.5 | 90 | 52
CN1CCN(C(=O)c2ccc(NC(=O)Nc3ccc(N(C)c4ccnc(Nc5ccc(CS(C)(=O)=O)cc5)n4)cc3)cc2)CC1.Cl [GW830263A] | 63 | 100 | 95 | 100 | 100 | 97 | 79 | 100 | 0 | 0 | 30 | 64 | 100 | 100 | 100 | 62 | 91 | 75 | 87 | 95
NS(=O)(=O)c1ccc(N/N=C2\C(=O)Nc3ccc(C(=O)NCc4ccncc4)cc32)cc1 [GW300657X] | 28 | 97 | 63 | 65 | 51 | 67 | 83 | 72 | 100 | 89 | 76 | 91 | 100 | 0.3 | 4.7 | 63 | 97 | 37 | 91 | 100
Cl.O=S1CCN(Cc2ccc(-c3ccc4ncnc(Nc5ccc(OCc6ccccc6)c(F)c5)c4c3)o2)CC1 [GW576924A] | 100 | 100 | 100 | 100 | 100 | 89 | 100 | 100 | 100 | 100 | 90 | 100 | 100 | 100 | 100 | 100 | 100 | 91 | 14 | 0
COc1ccc(COc2ccc(Cc3cnc(N)nc3N)cc2OC)cc1 [GW632580X] | 70 | 94 | 94 | 91 | 91 | 94 | 78 | 100 | 78 | 100 | 97 | 100 | 100 | 100 | 100 | 88 | 100 | 81 | 100 | 85
COc1cc(C)c(N(C)C(=O)CN(C)C)cc1Nc1nc(Nc2cccc(F)c2C(N)=O)c2cc[nH]c2n1 [GSK2219385] | 81 | 100 | 85 | 73 | 71 | 78 | 100 | 100 | 78 | 100 | 80 | 99 | 84 | 88 | 83 | 60 | 100 | 100 | 100 | 98
CCS(=O)(=O)c1ccc(OC)c(Nc2ncc(-c3cccc(F)c3)o2)c1 [GW621970X] | 1.4 | 100 | 100 | 100 | 100 | 100 | 98 | 100 | 55 | 100 | 71 | 100 | 100 | 100 | 100 | 61 | 67 | 41 | 73 | 100
CC1=C(C(=O)Nc2ccc3[nH]ncc3c2)C(c2ccc(Cl)c(Cl)c2)CC(=O)N1 (centres unmarked) [GSK299115A] | 79 | 62 | 81 | 83 | 81 | 83 | 55 | 45 | 88 | 81 | 77 | 82 | 100 | 100 | 84 | 70 | 59 | 68 | 98 | 66
Nc1ncnc2occ(-c3ccc(NC(=O)Nc4cc(C(F)(F)F)ccc4F)cc3)c12 [GW770249X] | 93 | 70 | 100 | 100 | 98 | 78 | 76 | 100 | 0 | 1.3 | 90 | 96 | 100 | 100 | 96 | 100 | 100 | 86 | 91 | 89
Cl.c1ccc(Cc2nc3ccc(Nc4ncnc5ccccc45)cc3[nH]2)cc1 [GR269666A] | 100 | 100 | 100 | 99 | 96 | 90 | 100 | 100 | 100 | 100 | 83 | 100 | 100 | 68 | 100 | 100 | 100 | 73 | 70 | 0
CN(C)c1cc2c(Nc3ccc4c(cnn4Cc4ccccc4)c3)ncnc2cn1 [GW282974X] | 65 | 100 | 100 | 91 | 100 | 85 | 100 | 100 | 66 | 100 | 82 | 48 | 95 | 69 | 100 | 93 | 100 | 73 | – | –
